# High-throughput results (PubChem)
# ATXN viability: reduces viability in counter-screen for ATXN expression inhibitors; S2 cells (HEK-293 line with an ATXN2-luciferase reporter) viability, CellTiter-Fluor protease fluorescence, 24 h; Potency, µM (titrated, usually from 56.7 µM), most hits filed as cytotoxic; 0.49% of 400,000 active; further: nearly all actives have a fitted effect of over 40% in size
# ATXN2 expr inh: reduces ATXN2 reporter expression in HEK-293 cells; HEK-293 ATXN2-luciferase reporter, luminescence, 24 h; Potency, µM (highest dose often 57 µM), for inactives: at the top dose activity change, negative = inhibition, hits mostly inhibitors; 0.72% of 360,000 active; further: on the % scale 0 is the no-effect control and ±100 the full control effect; nearly all actives have a fitted effect of over 55% in size
#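 ATXN2-luciferase reporter cells (luciferase flanked by upstream and downstream ATXN2 gene portions) were treated 24 h at 37 °C with compounds at up to 57 uM. SteadyGlo luminescence gave expression; GF-AFC fluorescence gave viability.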
# Nrf2 inh: inhibitors of Nrf2 signaling; Potency, µM (titrated, usually from 46 µM), for inactives: at the top dose activity change, negative = inhibition, hits mostly inhibitors; A549 ARE-Fluc reporter, luciferase luminescence, 18-24 h; 2.1% of 360,000 active; further: on the % scale 0 is the no-effect control and ±100 the full control effect; nearly all actives have a fitted effect of over 60% in size
#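 A549 ARE_Fluc cells (5000/well, 5% FBS OPTI-MEM) pre-incubated 2 h, then treated with compounds 18-24 h at 37C/5% CO2 in concentration-response. CellTiter-Fluor viability read first; BugLite luciferase luminescence after 15 min at room temperature gives Nrf2 activity.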
# A549 viability: A549 cytotoxicity, counter-screen for Nrf2 inhibitors; A549 ARE-Fluc cells, CellTiter-Fluor viability, 18-24 h; Potency, µM (top dose mostly 46 µM), without a hit: at the highest dose activity change, negative = cytotoxicity, most hits filed as inhibitors; 0.16% of 390,000 active; AID 504648; further: on the % scale 0 is the no-effect control and ±100 the full control effect
#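 A549 ARE-Fluc cells in 5% FBS OPTI-MEM, 5000 cells/well, rested 2 h then exposed to compounds in concentration-response for 18-24 h at 37 °C. Viability by CellTiter-Fluor fluorescence (Ex 405/Em 525) after 30 min; luciferase luminescence (BugLite, 15 min, RT) read afterwards.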
# Nrf2 ARE act: activators of Nrf2 (ARE) signaling | Potency, µM (series often up to 46.1 µM), without a hit: at the highest dose activation, actives largely listed as activators | AID 624171 | 0.31% of 410,000 active | AREc32 ARE-luciferase reporter (MCF7-derived line), luminescence, 24 h; further: % of control where 0% means no effect; nearly all actives have a fitted effect of over 65% in size
#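 Quantitative high-throughput format: AREc32 reporter cells, 1000 per well, received compound by pin transfer and were incubated 24 hr at 37 deg C, 5% CO2, before Steady-Glo luminescence detection.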
# * marks the source's active call; other numbers are inactive results; i = inactive; u = inconclusive; x = not tested or not shown. Only some compounds are listed: those with a hit (about 2.9% of all), similar ones and a draw of the others. The call rests on the fitted dose curve; in most records, active means well fitted curve in the direction sought with a large enough effect; inconclusive means small, poorly fitted or top-dose-only effect, or another doubt; inactive means no such curve, though single readings can be large; an effect the other way counts as inactive or inconclusive. Potency means the concentration at half of the fitted maximal effect.
SMILES,ATXN viability,ATXN2 expr inh,Nrf2 inh,A549 viability,Nrf2 ARE act
CC(=O)c1ccc(-c2cccc(-c3nc4ccccn4c3NC3CCCCC3)c2)cc1,16µM*,u,u,u,-5%
Cc1cc(-c2csc3nc[nH]c(=S)c23)cc(C)c1C,u,u,23µM*,u,9%
CCOC(=O)c1ccc(NC(=O)CCc2nc(-c3ccc(C)cc3)no2)cc1,i,0%,15µM*,-19%,4%
CCCN(CCC)c1nc(-c2ccccc2F)nc2ccccc12,i,-10%,12%,8%,7%
O=C(Cc1ccc(Cl)cc1)NCCc1c[nH]c2ccccc12,i,-1%,3%,3%,-1%
Cn1c(/C=C/c2ccc(Cl)cc2)nc2ccccc2c1=O,i,33%,u,1%,13%
O=C(Nc1nnc(-c2ccco2)s1)C1CC1,i,23%,2%,-8%,11µM*
Cc1ccc(NC(=O)C(=O)NCC(c2cccnc2)N2CCOCC2)cc1C (stereo unspecified),i,2%,u,u,0%
Cc1ccccc1NC(=O)CSc1nc2cc3c(cc2cc1C)CCC3,i,-20%,-22%,u,0%
O=C(NCc1cccs1)C(=O)NCC(c1ccco1)N1CCN(c2ccc(F)cc2)CC1 (stereo unspecified),i,-24%,15µM*,-19%,1%
Cc1ccc(S(=O)(=O)NCC(=O)N(CC(=O)NCc2ccco2)C2CCCC2)cc1,i,-3%,6%,1%,-1%
CCS(=O)(=O)N1CCCC(C(=O)c2ccc(OC)cc2C)C1 (stereo unspecified),i,-16%,-14%,-9%,-1%
C=CCC[C@@H](Cc1ccc(F)cc1)C(=O)OC[C@@H](Cc1c[nH]c2ccccc12)NC(=O)[C@H](CC=C)CC(=O)NCCO,28µM*,u,u,-16%,-2%
Cn1c(/C=C/c2ccccc2)nc2ccccc2c1=O,i,53%,u,1%,11µM*
O=C(CSc1ccc2c(c1)OCCO2)Nc1ccc(Br)cc1,i,-19%,23µM*,-5%,-1%
Cc1cccc(S(=O)(=O)c2c(N)n(Cc3ccco3)c3nc4ccccc4nc23)c1,i,u,u,-19%,0%
COc1ccc(C(NCC(=O)NC(C)c2ccc(Cl)cc2)c2ccccc2)cc1 (stereo unspecified),i,u,15µM*,u,4%
CCOC(=O)/C(=N/Nc1ccc(C)cc1)S(=O)(=O)c1ccc(Cl)cc1,i,60%,u,-19%,5%
CCN(CC)C(=O)c1ccc2c(c1)N(Cc1ccc(C(F)(F)F)cc1)C(=O)c1ccccc1S2,i,u,12µM*,-2%,0%
NC1=NC[C@H](Cc2ccccc2)N1CCCCC1CCCCC1,u,25µM*,-4%,4%,-3%
CC(C)N(C(=O)[C@H]1CC(CC(=O)NCC23CC4CC(CC(C4)C2)C3)C(=O)N2CCc3c([nH]c4ccccc34)[C@]12C)C(C)C (stereo partly specified),u,u,26µM*,u,-1%
CN1CCc2c(sc(NC(=O)c3ccc([N+](=O)[O-])o3)c2C(N)=O)C1,u,u,u,21µM*,-2%
O=S1(=O)C=C(Sc2nnc(-c3ccccc3)o2)c2ccccc21,x,10µM*,u,u,u
OC(c1ccc(F)cc1)c1nc(-c2cccs2)cs1 (stereo unspecified),i,35%,x,x,6%
CC1CC(C)CN(C(=O)COC(=O)CCCN2C(=O)c3cccc4cccc(c34)C2=O)C1 (stereo unspecified),i,1%,3%,1%,3%
SMILES,ATXN viability,ATXN2 expr inh,Nrf2 inh,A549 viability,Nrf2 ARE act
O=C(NCc1ccncc1)Nc1ccc(Cc2ccc(NC(=O)NCc3ccncc3)cc2)cc1,i,x,x,x,0%
CCN(CC)c1ccc(S(=O)(=O)N2CCOCC2)cc1NC(=O)CSc1ccccc1,i,4%,-15%,0%,2%
O=S(=O)(c1ccc(Oc2ncnc3scc(-c4ccccc4)c23)cc1)N1CCOCC1,i,-6%,16µM*,-5%,4%
CCCCNC(=O)C1CCN(C(=O)N2CC(C)Oc3ccc(Cl)cc32)CC1 (stereo unspecified),x,x,u,-20%,0%
CCOc1ccc(N(C)S(=O)(=O)c2ccc(C)c(C(=O)NCCc3ccc(OC)cc3)c2)cc1,i,-10%,u,-1%,2%
O=C(C=Cc1cccs1)c1ccc(Cl)s1,i,4%,5%,-3%,22µM*
CCCCC(=O)NC(=S)NNC(=O)CC,i,-5%,-7%,-1%,0%
Cc1ccc(/C(O)=C/c2nc3ccccc3oc2=O)cc1,i,-5%,-18%,-9%,13µM*
CC(C)c1cc(C(C)C)c(S(=O)(=O)N2c3ccccc3[C@@]3(Br)C[C@H]4C(=O)N[C@@H](Cc5ccccc5)C(=O)N4[C@@H]23)c(C(C)C)c1,i,3%,u,8%,0%
Cc1cc(C(=O)NN=Cc2ccc(-c3ccc(F)cc3)o2)c(C)o1,i,x,1%,12%,0%
O=C(Cn1cc2c(n1)CCCC2)NCCCN1CCN(C2CCCCC2)CC1,i,-2%,9%,-7%,-1%
COc1cc(C(=O)NS(=O)(=O)c2ccccc2C)ccc1Cc1cn(C)c2ccc(NC(=O)OC3CCCC3)cc12,i,39µM*,x,x,x
CCN(CC)c1ccc(NC(=O)c2cnc3ccccn3c2=O)c(C)c1,i,-8%,2.9µM*,-19%,0%
Cc1cc(/C=N/n2cnnc2)c(C)n1-c1ccc(Cl)cc1,i,-1%,-12%,6%,3%
CC(C)CC(=O)Nc1ccccc1N1CCOCC1,i,0%,2%,-1%,0%
COc1ccc2c(c1)[nH]c1c(N3CCSCC3)ncnc12,i,u,21µM*,u,2%
Cc1ccc(-c2nc(CCNC(=O)c3ccco3)cs2)cc1,i,-1%,5%,0%,0%
Cc1ccc(N2CCN(C(=O)CCS(=O)(=O)c3cc4c(cc3Cl)NC(=O)CO4)CC2)c(C)c1,u,6%,26µM*,-16%,0%
CCCCOC(=O)C1=C(C)Nc2nnnn2C1c1ccc(OC)c(OC)c1OC (stereo unspecified),x,x,-4%,-13%,0%
O=C1S/C(=C/c2ccc(N3CCOCC3)o2)C(=O)N1Cc1ccc(F)cc1,i,-25%,19%,3%,1%
COc1ccccc1N1CCN(c2nc(C)nc3c2oc2ccccc23)CC1,u,35µM*,x,-5%,-1%
C[C@@H]1CN([C@H](C)CO)C(=O)c2cc(-c3ccc(C#N)cc3)cnc2O[C@H]1CN(C)C(=O)c1ccccc1,u,0%,x,x,1%
CCN(C(=O)COC(=O)c1cccc(-n2cnnn2)c1)C1CCCCC1,i,9%,-14%,8%,0%
Cc1ccc(C(=O)NC(=C(Cl)Cl)S(=O)(=O)c2ccc(C)cc2)cc1,i,-34%,0%,-13%,11µM*
CCCCOc1ccc(S(=O)(=O)Nc2ccc(NC(C)=O)cc2)cc1,i,-8%,u,-9%,0%
